TMEM16A act – TMEM16A chloride channel activators or potentiators, primary screen, cell-based, HTS | Anoctamin-1 (Mus musculus), Q8BHY3 | AID 623877, 2012 | B-score at 10 µM | HEK293 TMEM16A/YFP-H148Q/I152L, iodide quench fluorescence; active compounds read low | 340,000 compounds, 0.3% hits;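 active = fluorescence-ratio B-score plate-corrected deviation score at least 3 library SD below zero, with starting fluorescence score within 5 deviations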;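 note: channel opened by trigger with iodide after compound preincubation; score built on the fluorescence ratio of max minus min over baseline; more negative score means more quench and so TMEM16A activation or potentiation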
KLF5 inhibitor – KLF5 expression inhibitors, primary screen, DLD-1 cells, luminescence; AID 1700, 2009; DLD-1 KLF5 promoter-luciferase reporter; 290,000 compounds, 0.23% hits; inhibition, % at 5 µM;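 active = inhibition above a per-plate limit of that plate's mean compound inhibition plus 3 SD, cut at about 60% in these data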;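 note: 0% = DMSO wells and 100% = LY294002 at 200 µM; higher means less KLF5 promoter-driven luciferase light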
aSyn UTR inh – MLPCN primary screen, SNCA 5' untranslated region. alpha-synuclein 5'UTR reporter, inhibitor activity. inhibition, % (tested at 7.5 µM). 300,000 compounds, 0.82% hits; in the data active = inhibition above about 60%;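 note: H4 neuroglioblastoma cells stably carrying SNCA 5'UTR luciferase fusion; 0% = DMSO wells and 100% = positive control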
697 NFkB inh – inhibitors of PMA/ionomycin-induced NF-kB reporter, 697 cells, primary screen, B-cell NF-kB inhibitor project, cell-based, luminescence, uHTS; 697 B-cell NF-kB luciferase reporter, 16 h; inhibition, % at 4 µM; 330,000 compounds, 0.33% hits; AID 435022, 2010; in the data active = inhibition above about 35%
TMEM16A inh – TMEM16A chloride channel inhibitors, primary screen, cell-based, HTS; Anoctamin-1 (Mus musculus), Q8BHY3; HEK293 TMEM16A/YFP iodide influx fluorescence, ionomycin; normalized B-score (activity score, 25-100; higher = stronger inhibition) at 10 µM; 310,000 compounds, 1.2% hits; AID 588511, 2011;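 active = ratio plate-corrected score three or more library SD toward inhibition, starting fluorescence score within five deviations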;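 note: score derived from kinetic fluorescence span divided by baseline fluorescence per well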
Jurkat NFkB inh – inhibitors of induced NF-kB luciferase reporter, primary screen, TCR NF-kB activation inhibitor project, cell-based, luminescence, uHTS; Jurkat, PMA/ionomycin-induced NF-kB luciferase reporter; inhibition, % at 4 µM; 330,000 compounds, 0.53% hits; AID 435003, 2010; in the data active = inhibition above about 50%
TMEM16A reconf – TMEM16A chloride channel inhibitors, confirmation, cell-based, re-confirmation | shares compounds with TMEM16A inh | HEK293 TMEM16A/YFP-H148Q, iodide quench fluorescence; ionomycin added to raise cell calcium | inhibition, % at 10 µM | 2,300 compounds, 39% hits;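 active = mean duplicate percent inhibition, scaled so buffer wells are 0 and the reference blocker 100, over three buffer SD above buffer mean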
TMEM16A Ca cntr – calcium mobilization in TMEM16A/YFP HEK293 cells, confirmation, counter-screen for TMEM16A inhibitor project | shares compounds with TMEM16A inh | Fluo4 calcium mobilization | calcium response (% of ionomycin), % at 10 µM | 2,300 compounds, 2% hits;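 active = duplicate-averaged calcium signal over 20% of the ionomycin maximum, relative to buffer baseline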;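 note: each well's signal is peak minus trough fluorescence divided by its pre-addition baseline; 0% = buffer wells and 100% = ionomycin wells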
Parental YFP cnt – iodide YFP quench changes in parental YFP-HEK293, counter-screen for TMEM16A inhibitor project, cell-based | shares compounds with TMEM16A inh | 2,300 tested, under 10 active | ionomycin | YFP ratio F(max-min)/F0 at 10 µM;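 active = yellow fluorescent protein signal ratio exceeding the buffer control mean by over 5 SD of those controls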;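 note: ratio is mean of duplicate wells from kinetic YFP trace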
ClC-1 inh – ClC-1 chloride channel inhibition, selectivity assay for TMEM16A inhibitor project, cell-based, voltage-dependent ClC-1. shares compounds with TMEM16A inh. ratio percent, % at 10 µM. CHO ClC-1-YFP, iodide influx fluorescence quench; iodide control reads 0, buffer control 100. AID 652236, 2013. 2,300 tested, under 10 active;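 active = duplicate-mean ratio percent above the mean of iodide-only control wells, which defines zero, plus 5 of their SD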;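 note: higher percent means stronger block of ClC-1 iodide influx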
Target sequence (P35524 whole entry, looked up): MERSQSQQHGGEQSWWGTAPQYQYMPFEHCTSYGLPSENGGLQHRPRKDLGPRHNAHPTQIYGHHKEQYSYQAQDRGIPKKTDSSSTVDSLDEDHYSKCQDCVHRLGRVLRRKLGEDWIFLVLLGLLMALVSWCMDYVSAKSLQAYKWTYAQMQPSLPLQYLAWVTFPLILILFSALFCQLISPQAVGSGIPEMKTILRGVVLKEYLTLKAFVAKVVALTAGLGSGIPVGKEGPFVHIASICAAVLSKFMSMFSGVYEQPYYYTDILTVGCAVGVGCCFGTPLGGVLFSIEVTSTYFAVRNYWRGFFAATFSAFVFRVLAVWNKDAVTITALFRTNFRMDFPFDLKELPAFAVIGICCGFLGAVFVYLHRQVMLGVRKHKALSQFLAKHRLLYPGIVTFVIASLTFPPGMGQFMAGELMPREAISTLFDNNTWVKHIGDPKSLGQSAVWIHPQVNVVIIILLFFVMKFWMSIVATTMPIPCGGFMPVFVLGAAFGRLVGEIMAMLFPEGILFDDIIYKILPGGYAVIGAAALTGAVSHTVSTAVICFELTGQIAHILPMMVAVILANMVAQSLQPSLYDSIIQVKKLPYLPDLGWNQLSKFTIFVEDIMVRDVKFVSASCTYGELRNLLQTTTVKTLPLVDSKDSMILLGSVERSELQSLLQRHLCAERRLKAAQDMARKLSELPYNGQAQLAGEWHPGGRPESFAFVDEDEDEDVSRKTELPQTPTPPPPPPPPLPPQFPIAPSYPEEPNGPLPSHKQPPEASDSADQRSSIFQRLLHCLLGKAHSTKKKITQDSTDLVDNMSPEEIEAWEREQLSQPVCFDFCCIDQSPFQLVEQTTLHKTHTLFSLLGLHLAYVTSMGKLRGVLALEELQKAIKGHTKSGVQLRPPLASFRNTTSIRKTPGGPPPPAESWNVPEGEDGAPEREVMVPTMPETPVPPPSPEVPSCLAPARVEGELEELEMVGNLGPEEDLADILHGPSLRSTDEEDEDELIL
* marks the source's active call; other numbers are inactive results; i = inactive; . = no result shown. Compounds with a hit are over-represented: about 2.5% of the library has one in this group of screens.

SMILES	TMEM16A act	KLF5 inhibitor	aSyn UTR inh	697 NFkB inh	TMEM16A inh	Jurkat NFkB inh	TMEM16A reconf	TMEM16A Ca cntr	Parental YFP cnt	ClC-1 inh
O=C1C2C(c3ccccc3)CC=CC2[C@H](c2ccc(C(F)(F)F)cc2)N1Cc1ccccc1 (some centres not stated)	i	.	37.0	-74.7	25*	5.8	i	i	-1.11	-9.5
COc1cccc(Oc2cn[nH]c2-c2ccc(OC)cc2O)c1	i	-9.3	33.4	6.6	25*	4.4	20.5%*	i	-1.3	-13.0
COc1ccccc1-c1nc(C#N)c(N2CCc3ccccc3C2)o1	i	-49.1	-13.2	8.3	100*	5.3	i	i	-1.22	-18.0
COc1cccc(Nc2nnc(SCC(=O)N3CCOCC3)s2)c1	i	-32.6	-54.5	-28.7	i	-18.4	.	.	.	.
Cc1[nH]n(-c2ccccc2)c(=O)c1/C=N/NC(=O)c1cccc([N+](=O)[O-])c1	i	-18.0	.	-2.3	i	3.1	.	.	.	.
O=C(Nc1ccc(OCC(F)(F)C(F)F)c(C(F)(F)F)c1)c1ccccc1O	i	4.3	41.8	-37.9	100*	-18.6	i	i	-0.778	-9.0
CCCCOc1ccccc1Cn1c(=O)oc2ccc(C)cc21	i	-24.8	15.6	9.8	100*	-3.6	i	i	-1.19	-8.0
COc1ccc(N(Cc2nnc3n2CCCCC3)C(=O)Nc2ccccc2)cc1	i	-27.9	-19.7	16.0	i	-5.6	.	.	.	.
Cn1c(/C=N/NC(=O)c2ccccc2Br)nc2ccccc21	i	-21.3	-18.2	15.6	i	5.3	.	.	.	.
S=c1[nH]ccc2ccccc12	i	.	.	.	.	.	.	.	.	.
CCOC(=O)c1ccc(Nc2nc(-c3cccnc3)nc3ccccc23)cc1	i	-6.3	-102.6	12.3	25*	9.0	38.0%*	i	-1.15	-20.5
Cc1cc2c(NCCc3ccccc3)ncnc2s1	i	-103.1	-63.5	-22.9	25*	9.5	23.5%*	i	-1.15	-14.5
N#CC1=C2SCC(O)(c3ccccc3)N2C(=O)CC1c1ccccc1 (configuration not stated)	i	56.2	-15.8	-42.4	100*	48.6	16.5%*	i	-0.955	-16.0
COc1cccc(C2CC(=O)Nc3cc(OC)c(OC)cc32)c1 (configuration not stated)	i	-22.3	20.0	-6.1	i	12.5	.	.	.	.
Cc1ccc(Cl)cc1N1CCN(C(=O)C2CCC(=O)N(C3CCCCCC3)C2)CC1 (configuration not stated)	i	-16.6	6.4	-52.7	100*	32.1	18.5%*	i	-1.25	-16.5
CC(=O)c1sc(NC(=O)C2(F)C(F)(F)C(F)(F)C(F)(F)C(F)(F)C2(F)F)nc1C	i	20.1	47.5	11.1	100*	-22.7	43.0%*	i	-0.819	-16.5
O=C(N/N=C/c1ccccn1)c1cc(-c2ccc(Cl)cc2)nc2ccccc12	i	-6.8	-5.3	-67.1	i	37.8	.	.	.	.

Screens: PubChem BioAssay, several laboratories
